Assay results from the supplement of paper PMC6411743.
± gives the standard deviation of the averaged measurements. For some assays here: About 5,400 targets were measured; listed, in parts, are those with the largest changes and a random draw of the rest. For some assays here: Of roughly 6,500 targets only a part is listed; those with the largest changes were picked by preference.

Legend:
[1] = compound: Nc1nc2c(ncn2[C@@H]2O[C@H](COP(=O)(O)OP(=O)(O)OP(=O)(O)O)[C@@H](O)[C@H]2O)c(=O)[nH]1 [guanosine triphosphate]; experiment: NP40-soluble protein abundance relative to vehicle (solubility fold change) (ratio); higher = more soluble protein in presence of GTP
In short: (§1)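 Jurkat crude lysate prepared with a Dounce homogeniser was treated at eight concentrations spanning 0.1 to 10 mM, 10 min at room temperature then 3 min at 37 °C. Solubilisation with 0.8% NP40 and benzonase and ultracentrifugation preceded TMT labelling of the supernatant for LC-MS/MS. Fold change against the detergent-processed vehicle was determined per replicate from vsn-normalised intensities, across three independent experiments.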

[2] = compound: Nc1ncnc2c1ncn2[C@@H]1O[C@H](COP(=O)(O)OP(=O)(O)OP(=O)(O)O)[C@@H](O)[C@H]1O [adenosine triphosphate]; experiment: NP40-soluble protein abundance relative to vehicle (solubility fold change) (ratio); higher = more soluble protein in presence of ATP
In short: as §1

UniProt Q9Y3T6, sequence (Q9Y3T6 whole entry, one chain of several): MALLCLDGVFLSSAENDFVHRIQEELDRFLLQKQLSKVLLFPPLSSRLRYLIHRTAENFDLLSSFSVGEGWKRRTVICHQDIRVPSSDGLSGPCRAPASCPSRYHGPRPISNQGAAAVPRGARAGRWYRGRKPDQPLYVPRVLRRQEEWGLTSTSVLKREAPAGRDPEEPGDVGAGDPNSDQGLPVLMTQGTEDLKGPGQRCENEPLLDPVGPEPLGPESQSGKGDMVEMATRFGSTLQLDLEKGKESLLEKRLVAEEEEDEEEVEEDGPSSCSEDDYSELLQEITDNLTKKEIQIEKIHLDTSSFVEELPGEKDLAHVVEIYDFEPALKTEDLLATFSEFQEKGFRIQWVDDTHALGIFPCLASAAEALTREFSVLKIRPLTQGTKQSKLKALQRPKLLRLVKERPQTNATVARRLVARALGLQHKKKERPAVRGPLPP
UniProt Q9Y3B2, sequence (Q9Y3B2 whole entry, one chain of several): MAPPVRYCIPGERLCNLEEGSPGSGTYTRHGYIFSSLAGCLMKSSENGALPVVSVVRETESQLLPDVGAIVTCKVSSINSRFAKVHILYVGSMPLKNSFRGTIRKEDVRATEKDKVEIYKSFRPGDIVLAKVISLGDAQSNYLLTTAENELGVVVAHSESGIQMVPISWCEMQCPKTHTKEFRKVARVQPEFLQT
UniProt P20936, sequence (P20936 whole entry, one chain of several): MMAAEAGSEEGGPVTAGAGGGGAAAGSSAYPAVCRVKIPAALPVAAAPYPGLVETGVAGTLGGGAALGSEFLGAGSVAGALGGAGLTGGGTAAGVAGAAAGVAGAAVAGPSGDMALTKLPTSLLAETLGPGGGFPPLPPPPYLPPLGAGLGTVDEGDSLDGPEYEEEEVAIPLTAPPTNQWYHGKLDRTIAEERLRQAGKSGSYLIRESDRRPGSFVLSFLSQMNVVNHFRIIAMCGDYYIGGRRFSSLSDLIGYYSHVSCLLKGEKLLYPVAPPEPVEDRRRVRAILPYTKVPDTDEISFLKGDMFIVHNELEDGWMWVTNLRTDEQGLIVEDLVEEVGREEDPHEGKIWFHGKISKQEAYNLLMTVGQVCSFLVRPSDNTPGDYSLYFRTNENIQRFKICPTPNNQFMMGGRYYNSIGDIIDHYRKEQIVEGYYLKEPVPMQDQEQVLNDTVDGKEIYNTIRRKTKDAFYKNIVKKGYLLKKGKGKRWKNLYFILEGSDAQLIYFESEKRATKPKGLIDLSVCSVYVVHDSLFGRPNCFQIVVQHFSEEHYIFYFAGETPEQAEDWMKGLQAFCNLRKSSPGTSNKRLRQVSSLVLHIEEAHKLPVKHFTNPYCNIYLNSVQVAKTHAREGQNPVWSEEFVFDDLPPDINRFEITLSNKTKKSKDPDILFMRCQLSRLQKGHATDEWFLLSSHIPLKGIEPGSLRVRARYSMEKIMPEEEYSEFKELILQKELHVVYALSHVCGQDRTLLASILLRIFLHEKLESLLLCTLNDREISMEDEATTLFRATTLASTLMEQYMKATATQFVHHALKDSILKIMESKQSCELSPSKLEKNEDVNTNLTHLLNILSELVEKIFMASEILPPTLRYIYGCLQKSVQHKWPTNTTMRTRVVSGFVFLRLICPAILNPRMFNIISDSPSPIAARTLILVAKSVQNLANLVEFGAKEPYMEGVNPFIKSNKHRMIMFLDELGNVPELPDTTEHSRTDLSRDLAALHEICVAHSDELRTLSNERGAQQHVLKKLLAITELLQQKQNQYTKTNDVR
UniProt A6NHR9, sequence (A6NHR9 whole entry): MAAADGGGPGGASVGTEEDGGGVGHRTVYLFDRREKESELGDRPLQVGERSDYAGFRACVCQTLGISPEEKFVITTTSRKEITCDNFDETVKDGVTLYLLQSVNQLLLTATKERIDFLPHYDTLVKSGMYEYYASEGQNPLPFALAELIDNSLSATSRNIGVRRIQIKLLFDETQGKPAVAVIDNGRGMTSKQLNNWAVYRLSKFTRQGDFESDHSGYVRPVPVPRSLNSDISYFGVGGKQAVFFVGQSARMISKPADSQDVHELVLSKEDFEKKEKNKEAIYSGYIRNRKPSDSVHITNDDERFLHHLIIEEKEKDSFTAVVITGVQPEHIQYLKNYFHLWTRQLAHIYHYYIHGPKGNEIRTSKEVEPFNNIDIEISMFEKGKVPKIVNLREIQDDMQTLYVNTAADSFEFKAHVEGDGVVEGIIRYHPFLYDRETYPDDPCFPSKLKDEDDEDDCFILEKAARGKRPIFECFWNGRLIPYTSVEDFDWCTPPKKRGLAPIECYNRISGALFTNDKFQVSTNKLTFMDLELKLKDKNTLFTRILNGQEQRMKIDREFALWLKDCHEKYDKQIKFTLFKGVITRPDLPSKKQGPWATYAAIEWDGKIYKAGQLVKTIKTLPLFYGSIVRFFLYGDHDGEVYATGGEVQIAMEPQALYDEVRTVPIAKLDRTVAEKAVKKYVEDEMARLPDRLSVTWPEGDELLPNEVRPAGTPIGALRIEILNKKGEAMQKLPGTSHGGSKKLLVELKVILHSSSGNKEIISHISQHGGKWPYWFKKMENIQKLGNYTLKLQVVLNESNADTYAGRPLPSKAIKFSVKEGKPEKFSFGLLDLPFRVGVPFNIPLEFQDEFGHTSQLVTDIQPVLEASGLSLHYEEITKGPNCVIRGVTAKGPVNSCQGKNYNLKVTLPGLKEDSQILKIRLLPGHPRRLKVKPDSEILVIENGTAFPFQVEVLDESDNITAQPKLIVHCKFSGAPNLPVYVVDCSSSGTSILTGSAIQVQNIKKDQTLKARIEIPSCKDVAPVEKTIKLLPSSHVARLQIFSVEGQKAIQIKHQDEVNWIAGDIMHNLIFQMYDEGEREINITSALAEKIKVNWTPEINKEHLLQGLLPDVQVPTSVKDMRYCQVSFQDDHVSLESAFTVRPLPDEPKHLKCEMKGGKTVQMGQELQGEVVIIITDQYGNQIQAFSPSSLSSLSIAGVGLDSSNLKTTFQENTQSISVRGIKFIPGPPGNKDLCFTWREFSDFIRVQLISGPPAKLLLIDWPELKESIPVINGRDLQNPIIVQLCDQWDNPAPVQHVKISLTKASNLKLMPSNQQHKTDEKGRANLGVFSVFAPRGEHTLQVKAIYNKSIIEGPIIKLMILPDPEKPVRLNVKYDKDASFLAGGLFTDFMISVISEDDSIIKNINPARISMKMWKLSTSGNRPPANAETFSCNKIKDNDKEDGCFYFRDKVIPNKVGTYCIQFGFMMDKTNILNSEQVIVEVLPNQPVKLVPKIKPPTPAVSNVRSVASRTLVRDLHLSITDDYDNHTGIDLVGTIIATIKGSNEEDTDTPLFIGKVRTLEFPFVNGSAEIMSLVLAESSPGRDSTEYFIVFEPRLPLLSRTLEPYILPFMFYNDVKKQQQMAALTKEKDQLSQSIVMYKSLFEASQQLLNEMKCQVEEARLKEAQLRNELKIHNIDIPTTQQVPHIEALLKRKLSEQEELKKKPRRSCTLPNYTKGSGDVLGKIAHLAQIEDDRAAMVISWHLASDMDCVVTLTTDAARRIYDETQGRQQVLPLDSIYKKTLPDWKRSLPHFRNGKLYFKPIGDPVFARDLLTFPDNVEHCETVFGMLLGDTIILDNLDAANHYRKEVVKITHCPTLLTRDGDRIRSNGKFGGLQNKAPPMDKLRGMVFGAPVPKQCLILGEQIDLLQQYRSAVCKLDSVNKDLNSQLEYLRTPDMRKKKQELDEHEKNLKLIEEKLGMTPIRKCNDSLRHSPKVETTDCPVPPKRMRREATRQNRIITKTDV
UniProt P49585, sequence (P49585 whole entry, one chain of several): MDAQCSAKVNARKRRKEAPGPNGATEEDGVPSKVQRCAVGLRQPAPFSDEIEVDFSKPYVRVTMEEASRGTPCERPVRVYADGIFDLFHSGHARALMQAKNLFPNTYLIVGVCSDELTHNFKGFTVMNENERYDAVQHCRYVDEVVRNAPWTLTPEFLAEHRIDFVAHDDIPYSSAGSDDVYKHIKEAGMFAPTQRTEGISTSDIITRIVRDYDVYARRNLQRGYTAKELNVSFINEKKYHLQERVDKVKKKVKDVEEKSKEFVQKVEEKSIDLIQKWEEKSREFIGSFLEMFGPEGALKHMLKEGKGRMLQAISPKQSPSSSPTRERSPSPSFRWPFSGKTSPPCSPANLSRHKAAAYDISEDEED
UniProt O43708, sequence (O43708 whole entry, one chain of several): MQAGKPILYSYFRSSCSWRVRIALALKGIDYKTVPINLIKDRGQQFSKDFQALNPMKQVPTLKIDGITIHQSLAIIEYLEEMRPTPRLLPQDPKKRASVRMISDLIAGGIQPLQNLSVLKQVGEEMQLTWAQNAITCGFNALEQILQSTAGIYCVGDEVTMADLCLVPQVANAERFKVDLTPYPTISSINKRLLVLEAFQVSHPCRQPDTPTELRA
UniProt P19256, sequence (P19256 whole entry, one chain of several): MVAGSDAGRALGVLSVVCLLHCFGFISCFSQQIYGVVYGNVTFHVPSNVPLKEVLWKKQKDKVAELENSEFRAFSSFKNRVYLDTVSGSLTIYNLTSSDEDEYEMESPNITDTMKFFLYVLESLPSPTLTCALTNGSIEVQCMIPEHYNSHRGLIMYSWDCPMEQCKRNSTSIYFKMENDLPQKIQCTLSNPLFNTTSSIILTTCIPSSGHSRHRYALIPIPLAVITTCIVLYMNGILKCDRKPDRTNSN
UniProt O14730, sequence (O14730 whole entry, one chain of several): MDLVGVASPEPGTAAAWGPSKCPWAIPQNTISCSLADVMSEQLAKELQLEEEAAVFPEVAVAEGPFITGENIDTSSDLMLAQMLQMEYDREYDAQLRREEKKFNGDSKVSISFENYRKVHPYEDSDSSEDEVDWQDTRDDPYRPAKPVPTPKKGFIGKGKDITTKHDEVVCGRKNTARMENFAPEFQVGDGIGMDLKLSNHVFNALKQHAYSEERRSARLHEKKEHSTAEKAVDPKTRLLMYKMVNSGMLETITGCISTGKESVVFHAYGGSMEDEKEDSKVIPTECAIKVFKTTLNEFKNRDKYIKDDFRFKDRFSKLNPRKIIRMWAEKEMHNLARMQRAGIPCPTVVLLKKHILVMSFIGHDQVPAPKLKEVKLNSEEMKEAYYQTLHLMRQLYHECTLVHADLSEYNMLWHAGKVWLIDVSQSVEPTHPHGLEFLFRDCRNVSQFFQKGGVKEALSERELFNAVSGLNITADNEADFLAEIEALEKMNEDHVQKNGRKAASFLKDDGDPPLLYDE

Target	NP40-soluble protein abundance ([1]; concentration: 0.1mM)	NP40-soluble protein abundance ([1]; concentration: 0.5mM)	NP40-soluble protein abundance ([1]; concentration: 1mM)	NP40-soluble protein abundance ([1]; concentration: 2mM)	NP40-soluble protein abundance ([1]; concentration: 4mM)	NP40-soluble protein abundance ([1]; concentration: 6mM)	NP40-soluble protein abundance ([1]; concentration: 8mM)	NP40-soluble protein abundance ([1]; concentration: 10mM)	NP40-soluble protein abundance ([2]; concentration: 1mM)	NP40-soluble protein abundance ([2]; concentration: 2mM)	NP40-soluble protein abundance ([2]; concentration: 4mM)	NP40-soluble protein abundance ([2]; concentration: 6mM)	NP40-soluble protein abundance ([2]; concentration: 8mM)	NP40-soluble protein abundance ([2]; concentration: 10mM)
F8VU90|Q9NYL4|Q9NYL4-2 (UniProt Q9NYL4)	0.972 ± 0.06	0.968 ± 0.052	1.04 ± 0.018	1.03 ± 0.065	1.05 ± 0.033	0.996 ± 0.078	0.922 ± 0.041	0.995 ± 0.065	–	–	–	–	–	–
SMCHD1 (UniProt A6NHR9)	1.05 ± 0.04	1.06 ± 0.055	0.999 ± 0.029	1.03 ± 0.07	1.04 ± 0.056	1.04 ± 0.043	1.02 ± 0.051	1.01 ± 0.098	–	–	–	–	–	–
G3V5T0|O43708 (UniProt O43708)	0.95 ± 0.046	0.961 ± 0.087	0.879 ± 0.058	0.867 ± 0.063	0.848 ± 0.068	0.854 ± 0.076	0.819 ± 0.096	0.815 ± 0.091	–	–	–	–	–	–
H0Y362|Q8NEW0 (UniProt Q8NEW0)	1.21 ± 0.043	1.14 ± 0.018	1.14 ± 0.026	1.13 ± 0.1	1.05 ± 0.062	1.05 ± 0.11	1.04 ± 0.055	0.959 ± 0.013	–	–	–	–	–	–
A0A087X256|Q2M389 (UniProt Q2M389)	1.04 ± 0.058	1.01 ± 0.097	0.973 ± 0.048	0.975 ± 0.028	0.957 ± 0.028	0.973 ± 0.044	1.02 ± 0.068	0.889 ± 0.024	–	–	–	–	–	–
B1AL05|H0Y6Y8|H0YBU8|Q8N983|Q8N983-2|Q8N983-3|Q8N983-4|Q8N983-6|Q8N983-7 (UniProt Q8N983)	1.08 ± 0.21	1.07 ± 0.17	1.37 ± 0.45	1.75 ± 0.66	1.71 ± 0.69	1.57 ± 0.65	1.38 ± 0.47	1.59 ± 0.65	–	–	–	–	–	–
E9PKP7|E9PLT2|P17480|P17480-2 (UniProt P17480)	1.02 ± 0.025	1 ± 0.036	1.08 ± 0.025	1.2 ± 0.079	1.31 ± 0.074	1.45 ± 0.066	1.5 ± 0.053	1.87 ± 0.13	–	–	–	–	–	–
A8MQB8|G3V0J0|Q06787|Q06787-2|Q06787-3|Q06787-4|Q06787-5|Q06787-6|Q06787-7|Q06787-8|Q06787-9 (UniProt Q06787)	1.05 ± 0.041	1.15 ± 0.048	1.05 ± 0.065	1.24 ± 0.0061	1.41 ± 0.093	1.71 ± 0.037	1.8 ± 0.048	2.1 ± 0.11	–	–	–	–	–	–
E9PGC0|P20936|P20936-2|P20936-4 (UniProt P20936)	1.05 ± 0.069	1.04 ± 0.091	1.02 ± 0.11	0.997 ± 0.072	0.909 ± 0.027	0.931 ± 0.032	0.961 ± 0.048	0.899 ± 0.031	–	–	–	–	–	–
B4E1Q4|O14730|O14730-2 (UniProt O14730)	0.965 ± 0.1	1.03 ± 0.063	0.949 ± 0.081	0.921 ± 0.073	0.806 ± 0.037	0.77 ± 0.041	0.747 ± 0.08	0.704 ± 0.041	–	–	–	–	–	–
UniProt Q9Y5P4|Q9Y5P4-2|Q9Y5P4-3	–	–	–	–	–	–	–	–	0.9555 ± 0.0053	0.974 ± 0.025	0.948 ± 0.011	0.949 ± 0.024	0.93 ± 0.011	0.954 ± 0.026
F5GY05 (UniProt Q96EK7)	1.06 ± 0.034	1 ± 0.11	1.01 ± 0.036	1.06 ± 0.083	1 ± 0.047	0.99 ± 0.042	1.05 ± 0.083	1.05 ± 0.13	–	–	–	–	–	–
E7EX48|P51957|P51957-3 (UniProt P51957)	1.01 ± 0.097	0.987 ± 0.21	0.961 ± 0.21	1.01 ± 0.2	0.986 ± 0.21	0.957 ± 0.23	0.985 ± 0.25	1.06 ± 0.25	–	–	–	–	–	–
H0UI80|Q8IXH7|Q8IXH7-4|X6RLT1 (UniProt X6RLT1+Q8IXH7+H0UI80)	1.01 ± 0.017	0.973 ± 0.038	0.965 ± 0.024	0.968 ± 0.012	0.981 ± 0.011	0.978 ± 0.01	0.97 ± 0.039	0.95 ± 0.0096	–	–	–	–	–	–
C9J050|C9JEJ2|P49585 (UniProt P49585)	1.01 ± 0.094	0.986 ± 0.078	0.953 ± 0.074	0.945 ± 0.077	0.992 ± 0.073	0.942 ± 0.058	0.942 ± 0.079	0.936 ± 0.054	–	–	–	–	–	–
B4DZG1|Q9Y483|Q9Y483-3|Q96G26|Q9Y483-2|Q9Y483-4 (UniProt Q9Y483)	1.11 ± 0.061	1.09 ± 0.032	1.16 ± 0.044	1.26 ± 0.074	1.4 ± 0.068	1.45 ± 0.095	1.64 ± 0.2	1.78 ± 0.18	–	–	–	–	–	–
E9PCH4|Q8TEU7|Q8TEU7-4 (UniProt Q8TEU7+E9PCH4)	0.967 ± 0.021	0.9825 ± 0.0063	0.968 ± 0.023	0.96 ± 0.02	0.981 ± 0.016	0.969 ± 0.038	1.0058 ± 0.00029	0.9592 ± 0.0034	–	–	–	–	–	–
B1AMU7|Q9Y3B2 (UniProt Q9Y3B2)	1.02 ± 0.037	1.07 ± 0.04	1.01 ± 0.056	1.1 ± 0.11	1.18 ± 0.11	1.22 ± 0.12	1.17 ± 0.062	1.18 ± 0.068	–	–	–	–	–	–
B1AMW1|P19256|P19256-2|P19256-3 (UniProt P19256)	0.879 ± 0.05	0.937 ± 0.095	0.973 ± 0.11	0.915 ± 0.064	0.979 ± 0.038	1.03 ± 0.088	0.952 ± 0.036	0.958 ± 0.047	–	–	–	–	–	–
A0A0R4J2E2|Q9Y3T6|A0A0D9SG39|E5RHX3|E5RIK1|E5RIQ4 (UniProt Q9Y3T6)	0.88 ± 0.0067	0.877 ± 0.017	0.961 ± 0.019	0.923 ± 0.048	0.94794 ± 0.00022	0.908 ± 0.017	0.89 ± 0.034	0.9192 ± 0.0019	–	–	–	–	–	–
A0A0X1KG71|Q8WX92 (UniProt Q8WX92)	0.9588 ± 0.0051	0.964 ± 0.014	0.9785 ± 0.0083	0.973 ± 0.016	0.957 ± 0.025	0.96 ± 0.012	0.936 ± 0.024	0.946 ± 0.02	–	–	–	–	–	–
MYO1G (UniProt B0I1T2)	1.12 ± 0.027	1.47 ± 0.26	1.95 ± 0.34	2.5 ± 0.51	2.75 ± 0.45	2.67 ± 0.49	2.58 ± 0.3	2.35 ± 0.31	–	–	–	–	–	–
H0YIE9|O94952|O94952-1|Q4G104 (UniProt O94952)	1.19 ± 0.045	1.03 ± 0.091	1.05 ± 0.013	1.04 ± 0.12	1.12 ± 0.014	0.978 ± 0.078	1.08 ± 0.035	0.921 ± 0.089	–	–	–	–	–	–
H3BMU3|O60268|O60268-3 (UniProt O60268)	0.928 ± 0.032	0.988 ± 0.17	1.01 ± 0.18	0.95 ± 0.15	0.961 ± 0.14	0.918 ± 0.2	0.919 ± 0.067	0.998 ± 0.096	–	–	–	–	–	–
A9IYQ1|Q9NTI5|Q9NTI5-2 (UniProt Q9NTI5)	1.01 ± 0.015	1.03 ± 0.024	1.01 ± 0.015	0.995 ± 0.036	1.01 ± 0.035	1.01 ± 0.052	1.02 ± 0.08	0.992 ± 0.041	–	–	–	–	–	–
A0A087WYN9|Q7Z478 (UniProt Q7Z478)	1.34 ± 0.086	1.69 ± 0.26	1.66 ± 0.28	1.77 ± 0.29	1.8 ± 0.23	1.84 ± 0.27	1.86 ± 0.27	1.86 ± 0.19	–	–	–	–	–	–
